# This is one part of a sample in which hits are shown more often than they occur.
# TTR transcr act: TTR transcription activation, primary screen; SH-SY5Y TTR promoter Gaussia luciferase, luminescence; 100% = recombinant luciferase protein wells; activation, % at 16.7 µM; actives 1.3% (n = 92,000); AID 1117267;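 active = activation above the mean of all tested compounds plus 3 SD, cut at about 9.5% in these data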;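 note: cells exposed to compounds for one day before reading; 0% = median of all test compound wells on the plate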
# TTR inh HuH7: decreases TTR transcription in HuH7 cells in activator counter-screen; shares compounds with TTR transcr act; HuH7 TTR promoter-Gaussia luciferase reporter, luminescence; inhibition, % at 16.7 µM; actives 4% (n = 1,100); AID 1117279;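 active = average inhibition above the solvent-only control wells' mean plus 3 SD, cut at about 15% in these data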;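 note: 0% = cells with DMSO only and 100% = cells with inhibitor control FD; inhibitors lower well luminescence so higher value means more inhibition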
# TTR act confirm: confirmation of human transthyretin transcription activators; AID 1117280; SHSY5Y TTR promoter Gaussia luciferase, luminescence; 100% = purified Lucia enzyme wells, no cells; activation, % at 16.7 µM; 1,100 tested, under 10 active; shares compounds with TTR transcr act;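 active = mean activation above a set limit taken from the earlier primary screen, cut at about 11% in these data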;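 note: 0% = DMSO-treated cells and 100% = recombinant Lucia luciferase without cells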
# An asterisk follows results filed as active.
SMILES,TTR transcr act,others
O=C(CN(Cc1ccco1)Cc1cccs1)N1CCN(S(=O)(=O)c2cccc(F)c2)CC1,-1.3,
CN(Cc1cccc(F)c1)C(=O)c1ccc(S(=O)(=O)N2CCCCCC2)cc1,-1.7,
O=C(CNC1CCCC1)Nc1cc(Cl)ccc1[N+](=O)[O-],-1.7,
O=C(NCc1cccs1)O[C@H]1CC[C@@]23CCCN2C(=O)CCC[C@H]3C1,-0.1,
CN1CCN(NC(=O)c2ccc(COc3ccccc3Br)o2)CC1,5.0,
O=C(COC(=O)c1cc[n+]([O-])cc1)Nc1ccccc1Sc1ccccc1,0.5,
O=C(NCCc1nc2ccccc2[nH]1)/C(=C/c1ccco1)NC(=O)c1ccc(Br)cc1,-1.0,
O=C(NCCc1c[nH]c2ccccc12)[C@H](Cc1c[nH]c2ccccc12)NC1(C(=O)NC2CCCCC2)CCCCCCC1,-0.8,
COc1ccc2[nH]c(C)c(C(=O)CN3CCOCC3)c2c1,16.0*,TTR inh HuH7=-9.7;TTR act confirm=-0.2
CCOC(=O)C1CCN(C(=O)C(C)(C)NC(=O)Nc2ccc3c(c2)CCC3)CC1,-1.6,
CC1CN(c2ccnc3cc(Cl)ccc23)CCN1C(=O)c1ccc(Cl)cc1 (stereo not drawn),-2.3,
COc1ccc(CNC(=O)O[C@H]2CC[C@@]34CCCN3C(=O)CCC[C@H]4C2)cc1OC,-0.3,
CCNc1nc(N)c([N+](=O)[O-])c(Nc2cccc(Cl)c2)n1,1.5,
COc1ccc(N(C(=O)c2ccco2)C(C(=O)NC2CCCC2)c2ccc(N(C)C)cc2)cc1OC (stereo not drawn),17.3*,TTR inh HuH7=-22.5;TTR act confirm=1.5
COc1ccccc1CNC(=O)C[C@@H]1C[C@H]2c3cc(NC(=O)c4ccc5c(c4)OCO5)ccc3O[C@H]2[C@@H](CO)O1,-0.6,
CCCC[C@H](C(=O)N(C)c1ccccc1)[C@@H](O)c1ccc2ccccc2c1,-2.2,
[O-]/C(=C(\C(=S)Nc1ccc(SC(F)F)cc1)[n+]1ccccc1)c1cc(Cl)ccc1Cl,22.3*,TTR inh HuH7=20.5*;TTR act confirm=-1.2
CC(C)CCOc1ccc(C(=O)NN2C(=O)NC3(CCCCC3)C2=O)cc1,-0.7,
COC(=O)CC1C(=O)NCCN1C(=O)c1oc2c(C)c(C)ccc2c1C (stereo not drawn),2.6,
CCCn1c(=O)c2c(nc3n2CC(C)CN3Cc2ccccc2)n(C)c1=O (stereo not drawn),-2.3,
CC1CCN(C(=O)CSc2nnc(-c3cccs3)o2)CC1,-0.9,
COc1ccc(-n2nc([N+](=O)[O-])c(=NCCC3=CCCCC3)n2O)cc1,-0.5,
Clc1ccc(CNc2ccc3nnc(-c4ccccc4)n3n2)cc1,3.7,
O=C(NCc1nc2ccccc2[nH]1)C1=C[C@H](C2CC2)C[C@H](OCCCCO)O1,10.1*,TTR inh HuH7=-26.0;TTR act confirm=0.0
O=C(NCCc1ccccc1)OCc1cn(-c2c(F)cccc2F)nn1,0.6,
SMILES,TTR transcr act,others
Cc1cc(C)c(/C([O-])=C(/C(=S)Nc2ccc(SC(F)F)cc2)[n+]2ccccc2)cc1C,-2.5,
COc1cccc(CN[C@@H]2CC[C@@]34CCCN3C(=O)CCC[C@H]4C2)c1,3.4,
Cc1c(N(C)S(=O)(=O)c2cc(C(=O)N3CCCC3)ccc2Cl)c(=O)n(-c2ccccc2)n1C,13.3*,TTR inh HuH7=-9.2;TTR act confirm=0.3
O=C(OCc1cn(Cc2ccccc2F)nn1)N1CCOCC1,5.4,
CCOC(=O)[C@]12CCCC=C1N(CCCOC)C(=O)[C@@H]2CC(=O)N1CCSCC1,-0.2,
Cc1ccc(N(C(C)C(=O)O)S(=O)(=O)c2c(C)[nH]c(=O)[nH]c2=O)cc1 (stereo not drawn),10.2*,TTR inh HuH7=-13.1;TTR act confirm=0.1
COc1cc(-n2c(-c3ccccc3)n[nH]c2=S)c(OC)cc1Cl,0.2,
O=S1(=O)c2ccc(N3CC[C@H](O)C3)cc2OCCCN1C1CC1,3.1,
N#Cc1cccc(NC(=O)CC2CCCC2)c1,-0.9,
C/C(=N\Nc1nc2ccccc2s1)c1ccc2c(c1)OCO2,11.3*,TTR inh HuH7=11.3;TTR act confirm=0.5
CCCOc1ccc(NC(=O)C2CC(=O)N(C)C(=Nc3cccc(OC)c3)S2)cc1 (stereo not drawn),0.6,
COC(=O)[C@]12C[C@H](CC(=O)NCCCN3CCCC3=O)C(=O)N(Cc3cccc4ccccc34)C1=C[C@H](C(C)C)O[C@@H]2C1CC1,-1.2,
CCOC(=O)[C@]12CCCC=C1N(Cc1ccc(OC)cc1)C(=O)[C@@H]2CC(=O)NCCC(C)C,-0.2,
CCOC(=O)Cc1csc(NC(=O)COc2cccc(C)c2)n1,0.3,
CCC[C@H]1[C@@H](NC(=O)c2ccc(C)cc2)CC[C@@]23CCCN2C(=O)CCC[C@@H]13,0.8,
CC1CN(c2ccc(NS(=O)(=O)c3ccccc3)cc2C(=O)O)CC(C)O1 (stereo not drawn),-1.2,
CC(C)(C)NC(=O)CSc1nnc(-c2ccncc2)n1Cc1ccccc1,-1.1,
O=C(CSc1cccc[n+]1[O-])Nc1ccc(Br)cc1Br,0.2,
O=C(c1ccc(COCC(F)(F)F)o1)N1CCCCCC1,-0.7,
COc1cccc(-c2csc(N3CCN(Cc4ccccc4)CC3)n2)c1,10.0*,TTR inh HuH7=8.5;TTR act confirm=-0.9
Cc1nc(CN(C)c2ncnc3ccc(-c4ccc5c(c4)OCO5)cc23)cs1,-0.8,
O=C(CCCOc1ccccc1)N1CCN(S(=O)(=O)c2cccs2)CC1,26.9*,TTR inh HuH7=-10.1;TTR act confirm=3.8
COCCn1c(SCC(=O)Nc2ccc(S(N)(=O)=O)cc2)nc2ccccc21,9.8*,TTR inh HuH7=-8.0;TTR act confirm=-0.8
CC(C)(C)C(=O)NC1CCCCN(Cc2ccc(Cl)cc2)C1=O (stereo not drawn),-1.4,
CCOc1cc(CNCCN2CCOCC2)ccc1OCc1ccccc1Cl,27.3*,TTR inh HuH7=-7.4;TTR act confirm=-0.5
SMILES,TTR transcr act,others
COc1ccc(OCCNS(=O)(=O)c2ccccc2)cc1,1.7,
CCOc1cc(CNC2CCCC2)ccc1OCc1ccccc1Cl,-0.1,
O=C(c1cc(C2CC2)on1)N(C1CCCCC1)C1CCCCC1,-0.4,
COc1cc(-c2n[nH]c(=S)n2-c2ccccc2C(F)(F)F)cc(OC)c1OC,9.9*,TTR inh HuH7=-15.7;TTR act confirm=1.4
CCOC(=O)C1=C(C)NC(C)=C(C(=O)OCC)C1c1ccco1,-0.2,
COc1ccc(/C=C/C(=O)N/C(=C\c2ccco2)C(=O)NCCc2nc3ccccc3[nH]2)cc1,12.0*,TTR inh HuH7=4.0;TTR act confirm=-0.8
COC(=O)[C@]12C[C@H](CC(=O)N3CCSCC3)C(=O)N(Cc3cccc4ccccc34)C1=C[C@H](C(C)(C)C)O[C@@H]2C,1.1,
CC1CN(c2ccc(Oc3ccccc3)cc2)c2nc3c(c(=O)n(CC(N)=O)c(=O)n3C)n2C1 (stereo not drawn),5.7,
CC(=O)N(C)c1ccc(N=Nc2c(C)[nH]n(-c3ccccc3)c2=O)cc1,11.3*,TTR inh HuH7=-3.5;TTR act confirm=0.1
C[C@H]1[C@@H](OC(=O)NCc2cccc(C(F)(F)F)c2)CC[C@@]23CCCN2C(=O)CCC[C@@H]13,3.2,
C[C@@H]1CCN(C2CC2)S(=O)(=O)c2c(cccc2N2CCC[C@H]2C)O1,-0.8,
CC(=O)c1ccc(OCCCC(=O)N2CCN(S(=O)(=O)c3cccs3)CC2)cc1,-1.1,
COc1cc(/C(C)=N/NC(=O)Cc2c(C)[nH][nH]c2=O)ccc1O,13.5*,TTR inh HuH7=-5.0;TTR act confirm=0.1
CC(=O)Nc1cc(-c2cccc(C(=O)NCCO)c2)cn2c(-c3ccc(F)c(Cl)c3)cnc12,-1.8,
Cc1csc(C(=O)NCC(=O)NNC(=O)c2cccc(Cl)c2)c1,-0.5,

# From PubChem
